Tau fluor counter: counter-screen for tau fibril formation inhibitors; tau K18 P301L Alexa594 fluorescence, heparin fibrillization; Potency, µM (series often up to 57.7 µM), for inactives: at the highest dose activity change, negative = decrease; hit rate 0.93% among 280,000; AID 1463; also: potency is read from the fitted curve at half-maximal effect; nearly all actives have a fitted effect of over 55% in size
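Human tau K18 P301L (15 uM unlabeled, 0.24 uM Alexa 594-labeled) in 100 mM sodium acetate pH 7 with 20 uM heparin, 6 hr at 37 C. ThT 30 uM added, 1 hr ambient; Alexa 594 FP and total fluorescence read at 555/632 nm.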
Coupling enz: counter-screen for Giardia aldolase inhibitors: coupling enzyme system; activity change, negative = inhibition, % at 58.2 µM, hits read low; coupling enzyme system counterscreen, AmpLite Red fluorescence; hit rate 0.67% among 290,000; in the data active = activity change below about -30%
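First, compound is pin-transferred into glyceraldehyde-3-phosphate coupling-enzyme reagent at 57.5 uM final and held 10 min at RT. Next, substrate, coupling system and AmpLite Red are added. After 20 min RT, fluorescence (525/598 nm) is read.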
Tau fibril ThT: blocks human tau fibril formation measured by thioflavin T; Potency, µM (doses to about 57.4 µM), inactives show top-dose activity, negative = inhibition, hits mostly inhibitors; hit rate 2.1% among 270,000; recombinant tau K18 P301L (four-repeat tau fragment), heparin-induced fibrillization, ThT fluorescence; P10636; also: potency is read from the fitted curve at half-maximal effect; nearly all actives have a fitted effect of over 55% in size
Target sequence (P10636 561-689 P618L limits assumed): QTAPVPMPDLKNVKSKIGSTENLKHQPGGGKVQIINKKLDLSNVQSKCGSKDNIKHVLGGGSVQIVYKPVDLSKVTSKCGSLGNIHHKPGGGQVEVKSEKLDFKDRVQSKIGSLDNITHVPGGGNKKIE
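K18 P301L tau (15 uM + 0.24 uM Alexa 594-tagged), heparin 20 uM, NaOAc pH 7, 6 h 37 C; ThT 30 uM, 1 h RT, ex 450/em 510 nm.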
Tau fibril FP: inhibitors of human tau fibril formation; hit rate 0.39% among 280,000; Potency, µM (highest dose often 57.7 µM), without a hit: at the top dose activity, negative = inhibition, usual class: inhibitors; P10636; K18 P301L tau heparin fibrillization, Alexa594 FP, 6 h; also: potency is read from the fitted curve at half-maximal effect; nearly all actives have a fitted effect of over 55% in size
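K18 P301L tau (15 uM unlabeled/0.24 uM Alexa 594-labeled, final) + compound + heparin 20 uM final; 100 mM NaOAc pH 7; 6 hr 37 C; ThT 30 uM final added, 1 hr RT; FP ex 555/em 632 nm.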
Sfp inh: Sfp phosphopantetheinyl transferase inhibition; Potency, µM, without a hit: largest response in the series, negative = inhibition, hits mostly inhibitors; Biochemical Sfp PPTase activity, qHTS; Q9F4F7; AID 1490; hit rate 3.5% among 310,000;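 also: the enzyme is Sfp with the accession as filed and its product quenches rhodamine fluorescence; potency is read from the fitted curve at half-maximal effect; 0% = enzyme reaction without inhibitor and -100% = no enzyme wells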
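Reaction rates are the 30-min fluorescence difference (ex 525, em 598 nm) in wells containing 15 nM Sfp, 5 uM rhodamine-CoA and 12.5 uM BHQ-2-YbbR at pH 7.6 with 10 mM MgCl2.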
The depositor's hits bear a star; [ ] = dose if it differs, or a comment. This is a sample that favours compounds with a hit; in the whole collection about 5.2% have one here. Unless noted, calls follow the shape of the dose curve; as a rule, active = well fitted curve in the direction sought with a large enough effect; inconclusive = small, poorly fitted or top-dose-only effect, or another doubt; inactive = no such curve, though single readings can be large; an effect the other way counts as inactive or inconclusive. Unless noted, % is scaled to controls: 0 for no effect and ±100 for the full control effect.

How did S=C1SCN(Cc2cccnc2)CN1Cc1cccnc1 do in these assays?
Tau fluor counter: 2%; Coupling enz: 4; Tau fibril ThT: -4%; Tau fibril FP: -4%; Sfp inh: 14µM*

How did Nc1c(C(=O)Nc2ccc(F)c(F)c2)sc2nc(-c3ccncc3)ccc12 do in these assays?
Tau fluor counter: inconclusive; Tau fibril ThT: inconclusive; Tau fibril FP: 7%

Results for O=C(CCN1C(=O)/C(=C/c2cccc(Br)c2)SC1=S)Nc1cccnc1 ?
Tau fluor counter: -22%; Coupling enz: -4; Tau fibril ThT: inconclusive; Tau fibril FP: -17%; Sfp inh: 1%

Results for CN1C(=O)c2c(sc3c2CCCC3)NC1c1ccccc1O (stereo not drawn) ?
Tau fluor counter: inconclusive; Coupling enz: -7; Tau fibril ThT: inconclusive; Tau fibril FP: -11%; Sfp inh: 40µM*

What do the screens show for `CCCSC1=C(C#N)C(c2cccs2)CC(=O)N1` (stereo not drawn)?
Tau fluor counter: -6%; Coupling enz: 0; Tau fibril ThT: -10%; Tau fibril FP: -1%; Sfp inh: 25µM*

Results for CC1(C)CC(=O)C2=C(C1)N(Cc1cccnc1)C(=O)C2(NC(=O)c1cccnc1)C(F)(F)F (stereo not drawn) ?
Tau fluor counter: -3%; Coupling enz: 1; Tau fibril ThT: 2%; Tau fibril FP: -4%; Sfp inh: 32%

How did CCCCCCN1C=CC=C/C1=C\C=C(C#N)C#N do in these assays?
Tau fluor counter: inconclusive; Coupling enz: 0; Tau fibril ThT: 16µM*; Tau fibril FP: inconclusive; Sfp inh: -26%

What do the screens show for `COCCN1C=C2C(=O)C(C)(OC(=O)CCC(=O)OC)C(=O)C(Br)=C2C=C1c1ccc(OC)cc1` (stereo not drawn)?
Tau fluor counter: -9%[11.6 µM]; Coupling enz: -30*; Tau fibril ThT: -11%[11.5 µM]; Tau fibril FP: -5%[11.6 µM]; Sfp inh: -13%

Results for CSc1nnc2c3cc(C)ccc3n(Cc3ccccc3)c2n1 ?
Tau fluor counter: -4%; Coupling enz: -2; Tau fibril ThT: inconclusive; Tau fibril FP: 0%; Sfp inh: 56µM*

Results for COc1ccc(C(=O)NCCNc2ccc([N+](=O)[O-])cc2)cc1 ?
Tau fluor counter: -4%; Coupling enz: -2; Tau fibril ThT: inconclusive; Tau fibril FP: 10%; Sfp inh: 21%

How did O=C(CS(=O)c1ccc(C(F)(F)F)cc1[N+](=O)[O-])Oc1ccc(Cl)cc1 (stereo not drawn) do in these assays?
Tau fluor counter: inconclusive; Coupling enz: -15; Tau fibril ThT: 22µM*; Tau fibril FP: inconclusive; Sfp inh: -3%

How did CCCCc1nc2ccccc2n1CC(=O)N(COCC)c1c(C)cccc1CC do in these assays?
Tau fluor counter: -6%; Tau fibril ThT: -14%; Tau fibril FP: 2%

What do the screens show for `COc1ccc([C@@H]2CC(=O)c3c(O)cc(O[C@@H]4O[C@H](CO)[C@@H](O)[C@H](O)[C@H]4O[C@@H]4O[C@@H](C)[C@H](O)[C@@H](O)[C@H]4O)cc3O2)cc1`?
Coupling enz: 0; Sfp inh: -15%

Results for O=C(C1CCCCC1)N(Cc1cccnc1)c1nc2ccc(Cl)cc2s1 ?
Tau fluor counter: -19%; Tau fibril ThT: inconclusive; Tau fibril FP: -5%

How did CCOc1ccc(Nc2nc(N)c([N+](=O)[O-])c(NCc3ccccc3)n2)cc1 do in these assays?
Tau fluor counter: 14µM*[quencher]; Coupling enz: 1; Tau fibril ThT: inconclusive; Tau fibril FP: 14%; Sfp inh: 8%

Results for O=C(Nc1ccncc1)Nc1cccc(C(F)(F)F)c1 ?
Coupling enz: 1; Sfp inh: 6%

What do the screens show for `Cc1ccc(NC2=C(NC(=O)c3ccccc3)C(=O)c3ccccc3C2=O)cc1Cl`?
Tau fluor counter: inconclusive; Coupling enz: -48*; Tau fibril ThT: 16µM*; Tau fibril FP: inconclusive; Sfp inh: 10µM*

Results for COc1ccc2c(c1)c1ccc3c(c1n2C)C(=O)C=CC3=O ?
Tau fluor counter: 3.5µM*[quencher]; Coupling enz: -15; Tau fibril ThT: 5µM*; Tau fibril FP: 16µM*; Sfp inh: 2.2µM*
